36 molecules from PubChem BioAssay (Tox21) can be followed below.

Activity calls are given as the source filed them. The call rests on the fitted dose curve; in most records, active means well fitted curve in the direction sought with a large enough effect in the repeat runs; inconclusive means weak or mixed curves; inactive means flat fitted curve, though single readings scatter.
On the % scale 0 is the no-effect control and ±100 the full control effect.

The first assay is described as follows: qHTS assay to test for compound auto fluorescence at 590 nm (red) in HEK293 cell free culture (AID 720683). As to conditions: cell-free medium autofluorescence, Ex540/Em590 red; series mostly up to 91.3 µM. In short, it runs like this:
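Cell-free wells of DMEM with 10% FBS received compound, and intrinsic fluorescence was read at excitation/emission 540/590 nm. Values expressed as equivalence to Rose Bengal sodium.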
For orientation: qHTS replaces the single test concentration by a dilution series.
As to `CN(C)C(=O)NC1(c2ccccc2)CCN(CCC[C@]2(c3ccc(Cl)c(Cl)c3)CCCN(C(=O)c3ccccc3)C2)CC1`, the fluorescence, % of fluorescent control was -0.159% [at 18.6 µM] (inactive).

For the molecule `CCCCOc1cc(C(=O)NCCN(CC)CC)c2ccccc2n1`, the fluorescence, % of fluorescent control was -0.187% [at 18.6 µM] (inactive).

Turning to `COc1ccc(S(=O)(=O)Nc2nnc(CC(C)C)s2)cc1`, the molecule was called inactive.

Take `CCN1CC(CCN2CCOCC2)C(c2ccccc2)(c2ccccc2)C1=O` (stereo not given): the molecule was called inactive.

As to `NC/C=C/C(=O)O`, the molecule was classed as inactive.

For the molecule `CCCOCCC`, the molecule was called inactive.

Consider `FC(F)(F)C(Cl)(Cl)Cl`, for which the call was inactive.

`COc1ccccc1OCC(O)COC(N)=O` (stereo not given): the fluorescence, % of fluorescent control was -0.113% [at 18.6 µM] (inactive).

Turning to `O=Cc1ccc(F)c(Br)c1`, the result was inactive.

As to `C=CCc1cc(OC)c(O)c(C(=O)NCCO)c1`, the molecule was classed as inactive.

As to `Cc1cc(NS(=O)(=O)c2ccc(N)cc2)nc(C)n1`, the outcome was inactive.

Consider `COc1ccccc1N1CCN(CCCNc2cc(=O)n(C)c(=O)n2C)CC1`, for which the result was inactive.

Regarding `CCCCCCC`, the molecule was called inactive.

On to `CCCCNc1cc(C(=O)O)cc(S(N)(=O)=O)c1Oc1ccccc1`, for which the fluorescence, % of fluorescent control is -0.0094% [at 18.6 µM] (inactive).

With `CC(C)OC(C)C`, the molecule was classed as inactive.

`Cc1cc(S(=O)(=O)O)c(N)cc1Cl`: the molecule was classed as inactive.

Take `COc1cc(N)c(Cl)cc1C(=O)NC1CCN(Cc2ccccc2)CC1`: the fluorescence, % of fluorescent control is 0.0929% [at 18.6 µM] (inactive).

With `CCOC(=O)NCCC[Si](OCC)(OCC)OCC`, the molecule was called inactive.

Turning to `O=S(=O)(O)C(F)(F)F`, the outcome was inactive.

In the case of `C=CC1CO1` (stereo not given), the result was inactive.

As for `C[C@]12C(=O)OC(=O)[C@H]1[C@H]1C=C[C@@H]2C1`, the molecule was classed as inactive.

`CCCCC1CCC(=O)O1` (stereo not given): the call was inactive.

With `C1CSCCS1`, the molecule was called inactive.

With `C=CC(C)(O)CC/C=C(\C)CCC=C(C)C` (stereo not given), the molecule was called inactive.

Consider `C=CCCCCCCCCO`, for which the outcome was inactive.

On to `CC(C)C1=CC2=CC[C@@H]3[C@](C)(CCC[C@@]3(C)C(=O)O)[C@H]2CC1`, for which the result was inactive.

The next assay in a line: qHTS assay to test for compound auto fluorescence at 590 nm (red) in HepG2 cell free culture (AID 720684). The note with it: cell-free medium autofluorescence, red 540/590 nm; series mostly up to 91.3 µM. In short, it runs like this: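 Auto fluorescence equivalency versus Rose Bengal sodium, red channel Ex/Em 540/590 nm; compounds in cell-free MEM/10% FBS; DMSO vehicle control.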
On to `CN(C)C(=O)NC1(c2ccccc2)CCN(CCC[C@]2(c3ccc(Cl)c(Cl)c3)CCCN(C(=O)c3ccccc3)C2)CC1`, for which the fluorescence, % of Rose Bengal was -0.0596% [at 18.6 µM] (inactive).

`COC(=O)N[C@H](C(=O)N[C@@H](Cc1ccccc1)[C@@H](O)CN(Cc1ccc(-c2ccccn2)cc1)NC(=O)[C@@H](NC(=O)OC)C(C)(C)C)C(C)(C)C`: the outcome was inactive.

With `COc1ccc(S(=O)(=O)Nc2nnc(CC(C)C)s2)cc1`, the outcome was inactive.

With `CCN1CC(CCN2CCOCC2)C(c2ccccc2)(c2ccccc2)C1=O` (stereo not given), the molecule was called inactive.

In the case of `CCCCNC(=S)NCCCC`, the call was inactive.

Consider `CCCOCCC`, for which the molecule was called inactive.

Take `FC(F)(F)C(Cl)(Cl)Cl`: the result was inactive.

In the case of `COc1ccccc1OCC(O)COC(N)=O` (stereo not given), the fluorescence, % of Rose Bengal is 0.679% [at 18.6 µM] (inactive).

With `O=Cc1ccc(F)c(Br)c1`, the call was inactive.

On to `C=CCCC=C`, for which the molecule was called inactive.

Take `Cc1cc(NS(=O)(=O)c2ccc(N)cc2)nc(C)n1`: the molecule was called inactive.

As for `COc1ccccc1N1CCN(CCCNc2cc(=O)n(C)c(=O)n2C)CC1`, the molecule was called inactive.

Regarding `CCCCNc1cc(C(=O)O)cc(S(N)(=O)=O)c1Oc1ccccc1`, the fluorescence, % of Rose Bengal was 0.449% [at 18.6 µM] (inactive).

In the case of `CC(C)OC(C)C`, the outcome was inactive.

As for `COc1cc(N)c(Cl)cc1C(=O)NC1CCN(Cc2ccccc2)CC1`, the fluorescence, % of Rose Bengal was 0.723% [at 18.6 µM] (inactive).

As for `CCN(O)CC`, the molecule was classed as inactive.

As to `O=S(=O)(O)C(F)(F)F`, the molecule was classed as inactive.

On to `Cc1cccc(C)c1NC(=O)CN1CCCCCC1`, for which the result was inactive.

In the case of `C=CC1CO1` (stereo not given), the molecule was classed as inactive.

With `CCCCC1CCC(=O)O1` (stereo not given), the call was inactive.

`C1CSCCS1`: the molecule was called inactive.

For `CC(CNC1CCCCC1)OC(=O)c1ccccc1` (stereo not given), the fluorescence, % of Rose Bengal is 0.136% [at 18.6 µM] (inactive).

`C=CC(C)(O)CC/C=C(\C)CCC=C(C)C` (stereo not given): the outcome was inactive.

As for `CCOc1ccccc1N`, the molecule was classed as inactive.

Turning to `CCN[C@H]1CN(CCCOC)S(=O)(=O)c2sc(S(N)(=O)=O)cc21`, the fluorescence, % of Rose Bengal is 0.0022% [at 18.6 µM] (inactive).

As for `C=CCCCCCCCCO`, the result was inactive.

With `O=C(C(Cl)Cl)N1CCOC12CCCCC2`, the molecule was classed as inactive.

For the molecule `CC(C)C1=CC2=CC[C@@H]3[C@](C)(CCC[C@@]3(C)C(=O)O)[C@H]2CC1`, the molecule was classed as inactive.

A short description of the next assay: qHTS assay to test for compound auto fluorescence at 460 nm (blue) in HepG2 cell free culture (AID 720685). The note with it: Cell-free culture medium, blue autofluorescence 405/460 nm; series mostly up to 91.3 µM. The essentials: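 Cell-free plates of MEM plus 10% FBS received 23 nL compound or DMSO vehicle; blue-channel (405/460 nm) intensity scored against triamterene as reference fluorophore.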
For the molecule `CN(C)C(=O)NC1(c2ccccc2)CCN(CCC[C@]2(c3ccc(Cl)c(Cl)c3)CCCN(C(=O)c3ccccc3)C2)CC1`, the fluorescence, % of fluorescent control is -0.114% [at 18.6 µM] (inactive).

`CCCCOc1cc(C(=O)NCCN(CC)CC)c2ccccc2n1`: the fluorescence, % of fluorescent control was 0.0544% [at 18.6 µM] (inactive).

In the case of `COC(=O)N[C@H](C(=O)N[C@@H](Cc1ccccc1)[C@@H](O)CN(Cc1ccc(-c2ccccn2)cc1)NC(=O)[C@@H](NC(=O)OC)C(C)(C)C)C(C)(C)C`, the molecule was classed as inactive.

On to `COc1ccc(S(=O)(=O)Nc2nnc(CC(C)C)s2)cc1`, for which the call was inactive.

With `CCN1CC(CCN2CCOCC2)C(c2ccccc2)(c2ccccc2)C1=O` (stereo not given), the molecule was called inactive.

Regarding `NC/C=C/C(=O)O`, the result was inactive.

Consider `CCCCNC(=S)NCCCC`, for which the result was inactive.

As for `CCCOCCC`, the result was inactive.

In the case of `FC(F)(F)C(Cl)(Cl)Cl`, the outcome was inactive.

As for `COc1ccccc1OCC(O)COC(N)=O` (stereo not given), the fluorescence, % of fluorescent control was 0.0993% [at 18.6 µM] (inactive).

`O=Cc1ccc(F)c(Br)c1`: the molecule was called inactive.

Consider `C=CCc1cc(OC)c(O)c(C(=O)NCCO)c1`, for which the call was inactive.

For `C=CCCC=C`, the result was inactive.

On to `Cc1cc(NS(=O)(=O)c2ccc(N)cc2)nc(C)n1`, for which the call was inactive.

As to `COc1ccccc1N1CCN(CCCNc2cc(=O)n(C)c(=O)n2C)CC1`, the result was inactive.

Consider `CCCCCCC`, for which the molecule was called inactive.

In the case of `CCCCNc1cc(C(=O)O)cc(S(N)(=O)=O)c1Oc1ccccc1`, the fluorescence, % of fluorescent control is -0.0399% [at 18.6 µM] (inactive).

For the molecule `CC(C)OC(C)C`, the result was inactive.

`Cc1cc(S(=O)(=O)O)c(N)cc1Cl`: the molecule was called inactive.

On to `COc1cc(N)c(Cl)cc1C(=O)NC1CCN(Cc2ccccc2)CC1`, for which the fluorescence, % of fluorescent control was 2.92% [at 18.6 µM] (inactive).

Turning to `CCOC(=O)NCCC[Si](OCC)(OCC)OCC`, the outcome was inactive.

In the case of `CCN(O)CC`, the molecule was called inactive.

With `O=S(=O)(O)C(F)(F)F`, the result was inactive.

`Cc1cccc(C)c1NC(=O)CN1CCCCCC1`: the result was inactive.

As for `C=CC1CO1` (stereo not given), the molecule was called inactive.

Turning to `C[C@]12C(=O)OC(=O)[C@H]1[C@H]1C=C[C@@H]2C1`, the call was inactive.

On to `CCCCC1CCC(=O)O1` (stereo not given), for which the call was inactive.

In the case of `C1CSCCS1`, the molecule was called inactive.

For `CC(CNC1CCCCC1)OC(=O)c1ccccc1` (stereo not given), the fluorescence, % of fluorescent control is -0.0346% [at 18.6 µM] (inactive).

With `C=CC(C)(O)CC/C=C(\C)CCC=C(C)C` (stereo not given), the molecule was called inactive.

Consider `CCOc1ccccc1N`, for which the result was inactive.

Take `CCN[C@H]1CN(CCCOC)S(=O)(=O)c2sc(S(N)(=O)=O)cc21`: the fluorescence, % of fluorescent control was -0.0073% [at 18.6 µM] (inactive).

For `C=CCCCCCCCCO`, the molecule was classed as inactive.

On to `O=C(C(Cl)Cl)N1CCOC12CCCCC2`, for which the result was inactive.

For the molecule `CC(C)C1=CC2=CC[C@@H]3[C@](C)(CCC[C@@]3(C)C(=O)O)[C@H]2CC1`, the molecule was called inactive.

Regarding `CC1(C)O[C@@H]2C[C@H]3[C@@H]4CCC5=CC(=O)CC[C@]5(C)[C@@]4(F)[C@@H](O)C[C@]3(C)[C@]2(C(=O)CCl)O1`, the fluorescence, % of fluorescent control is 0.0173% [at 18.6 µM] (inactive).
